Results on 4 compounds are retold here after PubChem BioAssay (EPA / NIEHS).

The structures appear in SMILES notation. Active and inactive are the calls of the source. Rule for the calls: active = hit-call score of the fitted dose curve at least 0.9, where 1 is the maximum; inactive = score below 0.9.

Holding throughout (details): mRNA level, 48 h; actives raise or lower the signal
Read-out in test [1]: Cytochrome P450 (CYP2B6), CYP2B6 (gene 1555)
The test is described as follows: LTEA_HepaRG_CYP2B6: Life Technologies and Expression Analysis (LTEA) Assay for Cytochrome P450 (CYP2B6) using HepaRG (AID 2283481). The gist of the method:
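HepaRG cells plated 48 h, switched to serum-free induction medium, then dosed 48 h (8 points, half-log from 100 uM, 0.5% DMSO). RNA isolated; CYP2B6 expression measured by qRT-PCR; gain or loss fitted relative to DMSO.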

Read-out in test [2]: Cytochrome P450 2C19 (Homo sapiens) (UniProt P33261)
Briefly: LTEA_HepaRG_CYP2C19: Life Technologies and Expression Analysis (LTEA) Assay for CYP2C19 using HepaRG (AID 2283482). The gist of the method:
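Transcript levels of CYP2C19 were quantified by qRT-PCR after HepaRG cells were treated for 48 hours with test chemicals up to 100 uM (eight half-log concentrations, 0.5% DMSO vehicle). Gain or loss of signal was fitted relative to DMSO.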

Read-out in another test: CYP2C8 (gene 1558)
Briefly: LTEA_HepaRG_CYP2C8: Life Technologies and Expression Analysis (LTEA) Assay for CYP2C8 using HepaRG (AID 2283483). The gist of the method: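 Differentiated HepaRG cells in serum-free induction medium exposed 48 h in duplicate to 8 half-log concentrations from 100 uM in 0.5% DMSO. CYP2C8 mRNA by qRT-PCR normalized to ACTB, GAPDH, POLR2A; bidirectional fit versus DMSO.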

Read-out in the next test: CYP2C9 (gene 1559)
Briefly: LTEA_HepaRG_CYP2C9: Life Technologies and Expression Analysis (LTEA) Assay for CYP2C9 using HepaRG (AID 2283484). The gist of the method:
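Differentiated human HepaRG cells in serum-free induction medium were exposed 48 h to chemicals in 8-point half-log series from 100 uM (0.5% DMSO), in duplicate. CYP2C9 mRNA was measured by qRT-PCR, normalized to ACTB/GAPDH/POLR2A, with bidirectional fitting versus DMSO.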

Read-out in a further test: CYP4A11 (gene 1579)
The test is described as follows: LTEA_HepaRG_CYP4A11: Life Technologies and Expression Analysis (LTEA) Assay for CYP4A11 using HepaRG (AID 2283486). The gist of the method:
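HepaRG, 48 h chem exposure, 8 conc (100 uM top, half-log), 0.5% DMSO vehicle; qRT-PCR readout, housekeeping-gene normalized; bidirectional curve fit vs DMSO baseline.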

Read-out in test [3]: DNA damage-inducible transcript 3 (DDIT3), DDIT3 (gene 1649)
Briefly: LTEA_HepaRG_DDIT3: Life Technologies and Expression Analysis (LTEA) Assay for DNA damage-inducible transcript 3 (DDIT3) using HepaRG (AID 2283488). The gist of the method: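 HepaRG cells, 48 h after plating, exposed 48 h in serum-free induction medium to 8 half-log concentrations up to 100 uM in 0.5% DMSO, in duplicate. DDIT3 mRNA measured by TaqMan qRT-PCR, normalized to ACTB, GAPDH and POLR2A. Fitted bidirectionally against DMSO.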

Read-out in test [4]: Pro-epidermal growth factor (Homo sapiens) (UniProt P01133)
The test is described as follows: LTEA_HepaRG_EGF: Life Technologies and Expression Analysis (LTEA) Assay for Epidermal growth factor (EGF) using HepaRG (AID 2283489). The essentials:
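HepaRG, 48 h dosing, 100 uM top, half-log x8, 0.5% DMSO. Readout: TaqMan qRT-PCR (Fluidigm array), housekeeping-normalized. Gain or loss of signal fit vs DMSO.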

Read-out in test [5]: Ezrin (EZR), EZR (gene 7430)
The test is described as follows: LTEA_HepaRG_EZR: Life Technologies and Expression Analysis (LTEA) Assay for Ezrin (EZR) using HepaRG (AID 2283491). The essentials:
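EZR transcript levels came from Fluidigm qRT-PCR and were normalized to three housekeeping genes after 48 h chemical exposure of HepaRG cells. Dosing used an 8-point half-log series with a 100 uM top concentration in 0.5% DMSO, tested in duplicate; both directions were fitted versus vehicle.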

Read-out in test [6]: Cytochrome P450 3A7 (Homo sapiens) (UniProt P24462)
The test is described as follows: LTEA_HepaRG_CYP3A7: Life Technologies and Expression Analysis (LTEA) Assay for CYP3A7 using HepaRG (AID 2283492). The essentials:
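Human HepaRG liver cells, 48 h post-plating, switched to serum-free induction medium and exposed in duplicate for 48 h. Dosing: 100 uM top, half-log dilutions, 8 points, 0.5% DMSO vehicle. Read-out: CYP3A7 mRNA, gain or loss fitted against DMSO baseline.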

Read-out in the next test: CYP3A5 (gene 1577)
The test is described as follows: LTEA_HepaRG_CYP3A5: Life Technologies and Expression Analysis (LTEA) Assay for CYP3A5 using HepaRG (AID 2283493). The essentials:
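HepaRG cells, plated 48 h then in serum-free induction medium, dosed in duplicate for 48 h with eight half-log concentrations up to 100 uM in 0.5% DMSO. Gene mRNA by Fluidigm TaqMan qRT-PCR, normalized to ACTB, GAPDH, POLR2A.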

Read-out in test [7]: Fatty Acid-Binding Protein 1 (FABP1), FABP1 (gene 2168)
Briefly: LTEA_HepaRG_FABP1: Life Technologies and Expression Analysis (LTEA) Assay for Fatty Acid-Binding Protein 1 (FABP1) using HepaRG (AID 2283494). The essentials:
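Differentiated human HepaRG cells exposed 48 h in serum-free induction medium to eight half-log concentrations up to 100 uM (0.5% DMSO), duplicate. FABP1 mRNA by qRT-PCR, normalised to ACTB, GAPDH, POLR2A; bidirectional fitting against DMSO.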

Read-out in test [8]: Cytochrome P450 4A22 (Homo sapiens) (UniProt Q5TCH4)
The test is described as follows: LTEA_HepaRG_CYP4A22: Life Technologies and Expression Analysis (LTEA) Assay for Cytochrome P450 4A22 (CYP4A22) using HepaRG (AID 2283495). The gist of the method: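 Readout is CYP4A22 transcript induction or loss, quantified by qRT-PCR and normalized to ACTB, GAPDH and POLR2A. Human HepaRG cells receive test chemicals for 48 h at eight half-log concentrations from 100 uM in 0.5% DMSO.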

Read-out in test [9]: Cytochrome P450 7A1 (Homo sapiens) (UniProt P22680)
The test is described as follows: LTEA_HepaRG_CYP7A1: Life Technologies and Expression Analysis (LTEA) Assay for Cytochrome P450 7A1 (CYP7A1) using HepaRG (AID 2283496). The essentials:
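HepaRG cells plated 48 h, then switched to serum-free induction medium and exposed in duplicate for 48 h to 8-point half-log series from 100 uM in 0.5% DMSO. CYP7A1 mRNA by qRT-PCR (TaqMan), normalized to ACTB/GAPDH/POLR2A; bidirectional fit versus DMSO.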

Read-out in test [10]: Glutathione S-Transferase (GSTA2), GSTA2 (gene 2939)
Briefly: LTEA_HepaRG_GSTA2: Life Technologies and Expression Analysis (LTEA) Assay for Glutathione S-Transferase (GSTA2) using HepaRG (AID 2283497). The gist of the method:
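Differentiated human HepaRG cells were exposed in duplicate for 48 h in serum-free induction medium, 8 points from 100 uM top in half-log steps, 0.5% DMSO. GSTA2 mRNA was measured by TaqMan qRT-PCR, normalized to ACTB, GAPDH and POLR2A; bidirectional fit versus DMSO.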

Read-out in test [11]: Glutamate-cysteine ligase catalytic (GCLC), GCLC (gene 2729)
Briefly: LTEA_HepaRG_GCLC: Life Technologies and Expression Analysis (LTEA) Assay for Glutamate-cysteine ligase catalytic (GCLC) using HepaRG (AID 2283498). The gist of the method: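 Differentiated HepaRG cells exposed 48 h in serum-free induction medium, eight-point half-log series topping at 100 uM in 0.5% DMSO, duplicates. GCLC mRNA by qRT-PCR normalized to ACTB, GAPDH and POLR2A, fitted bidirectionally versus DMSO.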

Read-out in test [12]: growth arrest and DNA damage 45 (GADD45G), GADD45G (gene 10912)
The test is described as follows: LTEA_HepaRG_GADD45G: Life Technologies and Expression Analysis (LTEA) Assay for growth arrest and DNA damage 45 (GADD45G) using HepaRG (AID 2283499). The essentials:
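Gain or loss of GADD45G mRNA, quantified by TaqMan qRT-PCR against three housekeeping genes, is fitted in both directions relative to 0.5% DMSO. Human HepaRG cultures receive test chemical for 48 h at up to 100 uM.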

Read-out in test [13]: Glutamate-cysteine ligase regulatory (GCLM), GCLM (gene 2730)
The test is described as follows: LTEA_HepaRG_GCLM: Life Technologies and Expression Analysis (LTEA) Assay for Glutamate-cysteine ligase regulatory (GCLM) using HepaRG (AID 2283500). The gist of the method: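 Differentiated HepaRG cells exposed 48 h in serum-free induction medium to eight half-log concentrations up to 100 uM (0.5% DMSO). GCLM mRNA by TaqMan qRT-PCR, normalized to ACTB, GAPDH and POLR2A; bidirectional fit versus DMSO.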

Read-out in another test: CYP2E1 (gene 1571)
The test is described as follows: LTEA_HepaRG_CYP2E1: Life Technologies and Expression Analysis (LTEA) Assay for CYP2E1 using HepaRG (AID 2283485). The essentials:
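HepaRG cells, plated 48 h, then exposed 48 h in serum-free induction medium to eight half-log concentrations from 100 uM in 0.5% DMSO, duplicate. CYP2E1 mRNA by qRT-PCR, normalized to ACTB/GAPDH/POLR2A; bidirectional fit versus DMSO.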

Sequence of Cytochrome P450 3A7 (Homo sapiens) (P24462 whole entry, looked up): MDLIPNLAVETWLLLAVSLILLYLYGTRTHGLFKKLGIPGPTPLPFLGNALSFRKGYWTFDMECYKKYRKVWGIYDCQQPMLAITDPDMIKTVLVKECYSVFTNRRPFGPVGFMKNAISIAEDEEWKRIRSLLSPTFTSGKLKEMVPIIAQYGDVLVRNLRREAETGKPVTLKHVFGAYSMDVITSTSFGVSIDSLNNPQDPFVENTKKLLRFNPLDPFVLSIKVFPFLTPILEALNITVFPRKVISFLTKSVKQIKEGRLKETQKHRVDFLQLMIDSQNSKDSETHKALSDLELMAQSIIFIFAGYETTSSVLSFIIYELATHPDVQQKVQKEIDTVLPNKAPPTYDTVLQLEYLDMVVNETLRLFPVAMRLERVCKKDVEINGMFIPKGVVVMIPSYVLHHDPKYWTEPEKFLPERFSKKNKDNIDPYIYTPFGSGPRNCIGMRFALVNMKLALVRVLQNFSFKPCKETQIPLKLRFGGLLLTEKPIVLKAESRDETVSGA
Sequence of Cytochrome P450 2C19 (Homo sapiens) (P33261 whole entry, looked up): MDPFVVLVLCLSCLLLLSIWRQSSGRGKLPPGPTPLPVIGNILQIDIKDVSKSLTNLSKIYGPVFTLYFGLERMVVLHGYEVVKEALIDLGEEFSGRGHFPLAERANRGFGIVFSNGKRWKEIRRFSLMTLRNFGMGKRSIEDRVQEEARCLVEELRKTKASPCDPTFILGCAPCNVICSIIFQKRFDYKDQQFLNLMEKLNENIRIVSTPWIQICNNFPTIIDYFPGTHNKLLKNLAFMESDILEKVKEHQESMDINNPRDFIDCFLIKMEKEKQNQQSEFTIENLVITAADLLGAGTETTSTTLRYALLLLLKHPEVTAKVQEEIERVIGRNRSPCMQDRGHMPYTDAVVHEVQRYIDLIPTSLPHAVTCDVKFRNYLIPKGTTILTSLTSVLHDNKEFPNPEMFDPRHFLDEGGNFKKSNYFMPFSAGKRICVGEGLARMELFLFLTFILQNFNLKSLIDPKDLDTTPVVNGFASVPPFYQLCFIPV

Turning to `CCCc1ccccc1`, the compound was classed as inactive (in test [1]; in test [2]; with CYP2C8 (gene 1558); with CYP2C9 (gene 1559); with CYP4A11 (gene 1579); in test [3]). Also, the compound was called inactive (in [4]; in test [5]; in [6]; with CYP3A5 (gene 1577); in test [7]; in test [8]). Moreover, the compound was called inactive in test [9], in [10], in [11], in [12] and in [13].
In the case of `CCOc1ccc2[nH]cc(C(=O)NCc3ccccc3)c(=O)c2n1`, the result (in test [1]; in [2]; in the test with CYP2C8 (gene 1558); with CYP2C9 (gene 1559); in test [3]; in [4]) was inactive. In addition, the compound was called inactive (in test [5]; in [6]; with CYP3A5 (gene 1577); in test [7]; in [9]; in [10]). Also, the compound was called inactive in [11], in test [12] and in test [13]. In addition, the AC50 was 63 µM (active) with CYP2E1 (gene 1571) and 35.4 µM (active) in test [8].
`CCc1cccc(CC)c1N`: the AC50 in test [1] is 6.35 µM (active). In addition, the result (in test [2]; with CYP2C8 (gene 1558); in the test with CYP2C9 (gene 1559); in test [3]; in test [4]; in test [5]) was inactive. In addition, the outcome (in [6]; with CYP3A5 (gene 1577); in test [7]; in [8]; in test [9]; in test [10]) was inactive. Moreover, the compound was classed as inactive in test [11], in [12] and in test [13].
Regarding `c1ccc(C(O[C@@H]2CCCN(CCc3ccc4c(c3)OCO4)C2)c2ccccc2)cc1`, the AC50 in test [1] is 72 µM (active); in test [2] it was 79 µM (active); with CYP2C8 (gene 1558), 77.1 µM (active); with CYP2E1 (gene 1571), 50 µM (active); with CYP4A11 (gene 1579), 59.7 µM (active); in test [3], 63.6 µM (active). Also, the concentration at half-maximal activity (AC50) in the test with CYP3A5 (gene 1577) was 81.9 µM (active); in test [7] it was 79.1 µM (active); in [8], 6.12 µM (active); in [9], 83.6 µM (active); in test [10], 79.1 µM (active); in test [12], 75.3 µM (active). Moreover, the compound was classed as inactive in test [4], in [5], in test [11] and in test [13].

A word on the AC50: it is the concentration at which the activity in the assay is half-maximal.
